From the supplement of paper PMC10849652
Targets with a hit are over-represented here; the source holds about 8,800 in all. About 0.5% of all pairs of compound and target were hits.

What was measured:
Test in all cases: log2 fold change, soluble protein after heating vs DMSO (PISA); higher = thermal stabilisation; K562 lysate, 10 uM; active = over 0.2 and 3.5 SD of the protein, either way, in both replicates (recomputed)
lapatinib = compound: CS(=O)(=O)CCNCc1ccc(-c2ccc3ncnc(Nc4ccc(OCc5cccc(F)c5)c(Cl)c4)c3c2)o1 [lapatinib]
Outline: (§1)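 Following dounce homogenisation of K562 pellets in PBS pH 7.4 with 1 mM MgCl2, crude extract at 1 mg/mL protein was incubated for 30 min with 10 μM compound. Aliquots were then heated for 3 min over 48°C-58°C and pooled, NP-40 was added to 0.5% at 4°C, and soluble protein was recovered as the supernatant at 21,000xg for 90 min. Channel-sum-equalised TMTpro 16plex LC-MS/MS quantified this protein. Each value, from duplicates, is a log-two fold change in thermal stability relative to solvent controls.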

pictilisib = compound: CS(=O)(=O)N1CCN(Cc2cc3nc(-c4cccc5[nH]ncc45)nc(N4CCOCC4)c3s2)CC1 [pictilisib]
Outline: as §1

crizotinib = compound: C[C@@H](Oc1cc(-c2cnn(C3CCNCC3)c2)cnc1N)c1c(Cl)ccc(F)c1Cl [crizotinib]
Outline: as §1

[1] = compound: C[C@H](C1=CC=C(C=C1)C(=O)NC2=C3C=CNC3=NC=C2)N
Outline: as §1

duvelisib = compound: C[C@H](Nc1ncnc2nc[nH]c12)c1cc2cccc(Cl)c2c(=O)n1-c1ccccc1 [duvelisib]
Outline: as §1

gandotinib = compound: Cc1cc(Nc2cc(CN3CCOCC3)c3nc(C)c(Cc4ccc(Cl)cc4F)n3n2)n[nH]1 [gandotinib]
Outline: as §1

tozasertib = compound: Cc1cc(Nc2cc(N3CCN(C)CC3)nc(Sc3ccc(NC(=O)C4CC4)cc3)n2)n[nH]1 [tozasertib]
Outline: as §1

doramapimod = compound: Cc1ccc(-n2nc(C(C)(C)C)cc2NC(=O)Nc2ccc(OCCN3CCOCC3)c3ccccc23)cc1 [doramapimod]
Outline: as §1

bafetinib = compound: Cc1ccc(NC(=O)c2ccc(CN3CC[C@H](N(C)C)C3)c(C(F)(F)F)c2)cc1Nc1nccc(-c2cncnc2)n1 [bafetinib]
Outline: as §1

[2] = compound: Cc1cccc(CC(=O)N2CCc3c2ccc(-c2cn(C)c4ncnc(N)c24)c3F)n1
Outline: as §1

nilotinib = compound: Cc1cn(-c2cc(NC(=O)c3ccc(C)c(Nc4nccc(-c5cccnc5)n4)c3)cc(C(F)(F)F)c2)cn1 [nilotinib]
Outline: as §1

[3] = compound: Cc1nc(Nc2n[nH]c3c2CN(C(=O)N[C@H](CN(C)C)c2ccccc2)C3(C)C)c2sccc2n1
Outline: as §1

dasatinib = compound: Cc1nc(Nc2ncc(C(=O)Nc3c(C)cccc3Cl)s2)cc(N2CCN(CCO)CC2)n1 [dasatinib]
Outline: as §1

[4] = compound: Cc1ncc(-c2ccnc(Nc3ccc(S(C)(=O)=O)cc3)n2)n1C(C)C
Outline: as §1

[5] = compound: Cn1cc(-c2ccc3c(c2)CCN3C(=O)Cc2cccc(C(F)(F)F)c2)c2c(N)ncnc21
Outline: as §1

quisinostat = compound: Cn1cc(CNCC2CCN(c3ncc(C(=O)NO)cn3)CC2)c2ccccc21 [quisinostat]
Outline: as §1

tipifarnib = compound: Cn1cncc1[C@@](N)(c1ccc(Cl)cc1)c1ccc2c(c1)c(-c1cccc(Cl)c1)cc(=O)n2C [tipifarnib]
Outline: as §1

[6] = compound: NC(=O)Nc1cc(-c2cccc(F)c2)sc1C(=O)N[C@H]1CCCNC1
Outline: as §1

[7] = compound: NC(=O)c1cnc(N[C@@H]2CCCC[C@@H]2N)nc1Nc1cccc(-n2nccn2)c1
Outline: as §1

[8] = compound: NC1(c2ccc(-c3nc4ccn5c(=O)[nH]nc5c4cc3-c3ccccc3)cc2)CCC1
Outline: as §1

Measured: log2 fold change

SNRNP40 (UniProt Q96DI7)
UniProt Q96DI7, sequence (Q96DI7 whole entry, looked up): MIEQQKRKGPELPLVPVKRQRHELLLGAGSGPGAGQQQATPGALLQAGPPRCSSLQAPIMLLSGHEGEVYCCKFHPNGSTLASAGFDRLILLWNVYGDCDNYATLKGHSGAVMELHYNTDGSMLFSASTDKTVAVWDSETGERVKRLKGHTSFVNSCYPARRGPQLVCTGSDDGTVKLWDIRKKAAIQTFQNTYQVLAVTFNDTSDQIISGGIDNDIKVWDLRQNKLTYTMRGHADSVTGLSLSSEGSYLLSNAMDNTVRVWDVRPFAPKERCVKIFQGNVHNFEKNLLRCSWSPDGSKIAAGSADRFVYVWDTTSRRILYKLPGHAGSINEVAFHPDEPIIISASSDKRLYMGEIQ
inactive: lapatinib -0.014 | pictilisib 0.063 | crizotinib -0.042 | [1] -0.075 | duvelisib -0.006 | gandotinib 0.167 | tozasertib 0.015 | doramapimod 0.121 | bafetinib 0.011 | [2] 0.089 | nilotinib 0.018 | [3] 0.03 | dasatinib -0.007 | [4] 0.019 | [5] -0.004 | quisinostat -0.027 | tipifarnib 0.012 | [6] 0.013 | [7] -0.012 | [8] 0.002

SMG1 (UniProt Q96Q15)
inactive: lapatinib -0.025 | pictilisib -0.05 | crizotinib -0.019 | [1] 0.002 | duvelisib 0.003 | gandotinib -0.105 | tozasertib 0.024 | doramapimod 0.015 | bafetinib -0.057 | [2] 0.049 | nilotinib -0.029 | [3] 0.026 | dasatinib -0.021 | [4] 0.038 | [5] 0.006 | quisinostat -0.05 | tipifarnib -0.028 | [6] 0.061 | [7] 0 | [8] -0.032

STK36 (UniProt Q9NRP7)
active: quisinostat -1.31
inactive: lapatinib -0.213 | pictilisib -0.007 | crizotinib -0.833 | [1] -0.551 | duvelisib 0.191 | gandotinib 0.284 | tozasertib 0 | doramapimod 0.202 | bafetinib -0.322 | [2] 0.398 | nilotinib 0.081 | [3] -0.179 | dasatinib -0.142 | [4] -0.02 | [5] -0.113 | tipifarnib -0.059 | [6] 0.059 | [7] 0.117 | [8] -0.265

SPAG5 (UniProt Q96R06)
inactive: lapatinib 0.013 | pictilisib -0.004 | crizotinib -0.056 | [1] -0.016 | duvelisib 0.038 | gandotinib -0.11 | tozasertib 0.029 | doramapimod 0.036 | bafetinib -0.044 | [2] 0.058 | nilotinib 0.026 | [3] -0.013 | dasatinib -0.006 | [4] 0.001 | [5] 0.02 | quisinostat -0.051 | tipifarnib -0.045 | [6] 0.001 | [7] 0.004 | [8] -0.008

SLC25A44 (UniProt Q96H78)
UniProt Q96H78, sequence (Q96H78 whole entry, looked up): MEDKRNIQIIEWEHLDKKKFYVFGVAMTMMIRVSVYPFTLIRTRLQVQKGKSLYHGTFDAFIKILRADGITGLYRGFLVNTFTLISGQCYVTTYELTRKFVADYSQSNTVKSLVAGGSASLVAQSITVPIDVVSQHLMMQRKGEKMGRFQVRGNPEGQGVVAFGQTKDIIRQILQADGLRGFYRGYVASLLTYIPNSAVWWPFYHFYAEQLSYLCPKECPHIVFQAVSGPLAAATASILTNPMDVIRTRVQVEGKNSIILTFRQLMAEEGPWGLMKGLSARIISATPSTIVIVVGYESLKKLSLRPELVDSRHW
active: dasatinib -0.539
inactive: lapatinib -0.031 | pictilisib -0.014 | crizotinib -0.034 | [1] -0.069 | duvelisib 0.233 | gandotinib 0.047 | tozasertib -0.008 | doramapimod -0.01 | bafetinib -0.037 | [2] 0.166 | [5] -0.162 | quisinostat -0.025 | [6] 0.044 | [7] 0.005 | [8] 0.363

SH3GL1 (UniProt Q99961)
UniProt Q99961, sequence (Q99961 whole entry, looked up): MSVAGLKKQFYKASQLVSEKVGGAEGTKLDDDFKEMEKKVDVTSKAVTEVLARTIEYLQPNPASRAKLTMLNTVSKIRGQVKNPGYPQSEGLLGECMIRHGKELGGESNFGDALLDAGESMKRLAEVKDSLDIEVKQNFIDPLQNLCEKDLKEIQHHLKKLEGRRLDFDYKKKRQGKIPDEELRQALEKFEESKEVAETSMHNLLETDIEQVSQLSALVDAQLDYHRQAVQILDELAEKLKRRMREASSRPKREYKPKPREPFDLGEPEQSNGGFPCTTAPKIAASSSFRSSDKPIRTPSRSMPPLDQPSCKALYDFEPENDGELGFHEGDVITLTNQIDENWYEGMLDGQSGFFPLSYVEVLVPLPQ
inactive: lapatinib 0.013 | pictilisib 0.005 | crizotinib -0.017 | [1] 0.028 | duvelisib 0.023 | gandotinib 0.009 | tozasertib 0.013 | doramapimod 0.025 | bafetinib -0.001 | [2] -0.063 | nilotinib -0.01 | [3] 0.029 | dasatinib -0.024 | [4] 0.01 | [5] -0.009 | quisinostat -0.046 | tipifarnib 0.015 | [6] 0.004 | [7] 0.006 | [8] 0.033

SLC20A1 (UniProt Q8WUM9)
inactive: lapatinib -0.002 | pictilisib -0.065 | crizotinib -0.009 | [1] 0.016 | duvelisib 0.038 | gandotinib -0.016 | tozasertib -0.006 | doramapimod 0.042 | bafetinib -0.075 | [2] -0.013 | nilotinib -0.021 | [3] -0.001 | dasatinib -0.023 | [4] -0.03 | [5] 0.007 | quisinostat -0.048 | tipifarnib -0.007 | [6] -0.034 | [7] 0.05 | [8] -0.099

SMYD3 (UniProt Q9H7B4)
UniProt Q9H7B4, sequence (Q9H7B4 whole entry, looked up): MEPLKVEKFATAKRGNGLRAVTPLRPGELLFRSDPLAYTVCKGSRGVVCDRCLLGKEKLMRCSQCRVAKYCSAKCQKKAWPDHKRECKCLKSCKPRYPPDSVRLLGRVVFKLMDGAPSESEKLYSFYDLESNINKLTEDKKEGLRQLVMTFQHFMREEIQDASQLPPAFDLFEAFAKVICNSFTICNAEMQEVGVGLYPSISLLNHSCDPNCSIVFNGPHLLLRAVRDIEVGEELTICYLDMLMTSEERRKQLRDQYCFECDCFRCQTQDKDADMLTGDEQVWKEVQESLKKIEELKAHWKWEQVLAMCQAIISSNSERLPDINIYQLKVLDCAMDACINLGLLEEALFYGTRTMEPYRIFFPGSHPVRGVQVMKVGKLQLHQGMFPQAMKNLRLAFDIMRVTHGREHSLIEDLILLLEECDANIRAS
inactive: lapatinib 0.017 | pictilisib -0.018 | crizotinib -0.146 | duvelisib 0.062 | tozasertib 0.023 | doramapimod 0.053 | bafetinib -0.062 | nilotinib 0.004 | [3] 0.022 | dasatinib -0.101 | [4] 0.01 | [5] -0.029 | quisinostat -0.056 | tipifarnib 0.031 | [6] 0.038 | [7] 0.036 | [8] -0.051

SLC25A25 isoform 3 (UniProt Q6KCM7)
UniProt Q6KCM7, sequence (Q6KCM7 whole entry, looked up): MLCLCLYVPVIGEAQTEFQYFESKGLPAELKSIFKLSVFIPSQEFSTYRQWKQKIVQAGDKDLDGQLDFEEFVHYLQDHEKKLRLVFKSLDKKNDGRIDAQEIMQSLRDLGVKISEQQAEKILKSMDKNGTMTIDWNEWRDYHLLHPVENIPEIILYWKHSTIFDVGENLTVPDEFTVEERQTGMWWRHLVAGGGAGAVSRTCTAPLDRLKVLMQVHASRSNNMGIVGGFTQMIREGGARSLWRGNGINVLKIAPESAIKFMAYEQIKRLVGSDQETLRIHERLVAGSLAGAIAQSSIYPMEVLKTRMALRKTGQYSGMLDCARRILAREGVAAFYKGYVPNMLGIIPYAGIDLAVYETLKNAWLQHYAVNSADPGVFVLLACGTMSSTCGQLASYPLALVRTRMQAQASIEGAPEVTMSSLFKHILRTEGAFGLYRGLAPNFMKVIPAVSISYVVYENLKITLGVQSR
inactive: lapatinib -0.004 | pictilisib 0.021 | crizotinib -0.039 | [1] 0.013 | duvelisib -0.014 | gandotinib -0.047 | tozasertib 0 | doramapimod 0.015 | bafetinib 0.013 | [2] 0.043 | nilotinib 0.027 | [3] -0.015 | dasatinib 0.03 | [4] -0.063 | [5] 0.031 | quisinostat -0.038 | tipifarnib -0.006 | [6] 0.021 | [7] 0.007 | [8] -0.025

SRSF2 (UniProt Q01130)
UniProt Q01130, sequence (Q01130 whole entry, looked up): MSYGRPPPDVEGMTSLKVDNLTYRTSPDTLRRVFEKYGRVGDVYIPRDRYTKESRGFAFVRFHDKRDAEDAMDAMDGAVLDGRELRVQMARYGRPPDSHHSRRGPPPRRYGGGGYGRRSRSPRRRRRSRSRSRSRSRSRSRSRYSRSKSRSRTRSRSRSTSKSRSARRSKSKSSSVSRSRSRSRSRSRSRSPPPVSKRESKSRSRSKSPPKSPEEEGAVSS
active: [1] -0.299
inactive: lapatinib 0.015 | pictilisib -0.005 | crizotinib 0.006 | duvelisib 0.061 | gandotinib 0.079 | tozasertib 0.026 | doramapimod 0.05 | bafetinib -0.016 | [2] 0.109 | nilotinib -0.038 | [3] 0 | dasatinib -0.003 | [4] -0.029 | [5] 0.033 | quisinostat -0.056 | tipifarnib 0.01 | [6] 0.002 | [7] -0.008 | [8] -0.01

SLC22A18 (UniProt Q96BI1)
UniProt Q96BI1, sequence (Q96BI1 whole entry, looked up): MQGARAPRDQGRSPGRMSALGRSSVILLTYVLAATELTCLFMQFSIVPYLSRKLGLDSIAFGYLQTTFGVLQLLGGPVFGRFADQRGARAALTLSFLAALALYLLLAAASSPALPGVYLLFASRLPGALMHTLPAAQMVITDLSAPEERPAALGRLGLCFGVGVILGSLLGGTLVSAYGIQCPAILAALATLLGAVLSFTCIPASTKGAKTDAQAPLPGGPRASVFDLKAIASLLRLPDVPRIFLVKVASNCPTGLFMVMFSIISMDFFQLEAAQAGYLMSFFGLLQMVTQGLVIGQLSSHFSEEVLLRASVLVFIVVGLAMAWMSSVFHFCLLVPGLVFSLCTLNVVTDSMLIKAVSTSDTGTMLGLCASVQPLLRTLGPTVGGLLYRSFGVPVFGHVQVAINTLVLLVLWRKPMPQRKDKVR
inactive: lapatinib 0.072 | pictilisib 0.026 | crizotinib -0.064 | [1] -0.094 | gandotinib 0.147 | tozasertib -0.004 | doramapimod 0.032 | bafetinib -0.001 | [2] 0.033 | quisinostat -0.027 | [6] -0.032 | [7] 0.029 | [8] 0.007

STN1 (UniProt Q9H668)
UniProt Q9H668, sequence (Q9H668 whole entry, looked up): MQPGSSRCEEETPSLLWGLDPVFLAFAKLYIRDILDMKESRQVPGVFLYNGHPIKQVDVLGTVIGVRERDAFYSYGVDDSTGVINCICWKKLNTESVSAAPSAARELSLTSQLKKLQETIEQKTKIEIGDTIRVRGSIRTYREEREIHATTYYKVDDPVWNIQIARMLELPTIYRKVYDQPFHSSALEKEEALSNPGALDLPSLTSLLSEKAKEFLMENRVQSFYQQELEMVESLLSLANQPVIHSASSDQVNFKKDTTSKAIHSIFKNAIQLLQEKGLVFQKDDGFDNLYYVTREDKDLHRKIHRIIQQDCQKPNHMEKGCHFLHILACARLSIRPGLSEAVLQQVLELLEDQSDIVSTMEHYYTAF
inactive: lapatinib 0.128 | pictilisib -0.201 | crizotinib -0.068 | [1] -0.235 | gandotinib -0.212 | tozasertib -0.059 | doramapimod -0.101 | bafetinib -0.176 | [2] -0.028 | nilotinib -0.149 | [3] -0.071 | [4] 0.034 | quisinostat -0.104 | tipifarnib 0.005 | [6] 0.156 | [7] 0.032 | [8] 0.02

SLC30A6 isoform 2 (UniProt Q6NXT4)
UniProt Q6NXT4, sequence (Q6NXT4 whole entry, looked up): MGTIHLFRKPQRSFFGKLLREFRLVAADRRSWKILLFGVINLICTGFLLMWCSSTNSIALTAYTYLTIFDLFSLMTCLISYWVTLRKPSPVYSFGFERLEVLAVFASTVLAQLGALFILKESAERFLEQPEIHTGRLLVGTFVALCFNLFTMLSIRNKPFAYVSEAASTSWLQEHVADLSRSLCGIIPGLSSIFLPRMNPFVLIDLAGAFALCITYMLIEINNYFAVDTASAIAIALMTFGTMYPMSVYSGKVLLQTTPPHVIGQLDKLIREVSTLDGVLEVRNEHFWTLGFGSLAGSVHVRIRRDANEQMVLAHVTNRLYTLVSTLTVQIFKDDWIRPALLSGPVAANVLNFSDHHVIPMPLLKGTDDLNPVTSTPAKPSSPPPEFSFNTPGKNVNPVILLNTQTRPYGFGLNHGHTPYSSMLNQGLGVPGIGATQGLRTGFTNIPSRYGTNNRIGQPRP
inactive: lapatinib 0.115 | pictilisib -0.027 | crizotinib 0.009 | [1] -0.095 | gandotinib 0.048 | tozasertib 0.114 | doramapimod -0.058 | bafetinib 0.034 | [2] 0.116 | nilotinib -0.029 | [3] 0.118 | [4] -0.067 | quisinostat -0.048 | tipifarnib -0.071 | [6] 0.093 | [7] 0.012 | [8] -0.096

SPATA5L1 (UniProt Q9BVQ7)
UniProt Q9BVQ7, sequence (Q9BVQ7 whole entry, looked up): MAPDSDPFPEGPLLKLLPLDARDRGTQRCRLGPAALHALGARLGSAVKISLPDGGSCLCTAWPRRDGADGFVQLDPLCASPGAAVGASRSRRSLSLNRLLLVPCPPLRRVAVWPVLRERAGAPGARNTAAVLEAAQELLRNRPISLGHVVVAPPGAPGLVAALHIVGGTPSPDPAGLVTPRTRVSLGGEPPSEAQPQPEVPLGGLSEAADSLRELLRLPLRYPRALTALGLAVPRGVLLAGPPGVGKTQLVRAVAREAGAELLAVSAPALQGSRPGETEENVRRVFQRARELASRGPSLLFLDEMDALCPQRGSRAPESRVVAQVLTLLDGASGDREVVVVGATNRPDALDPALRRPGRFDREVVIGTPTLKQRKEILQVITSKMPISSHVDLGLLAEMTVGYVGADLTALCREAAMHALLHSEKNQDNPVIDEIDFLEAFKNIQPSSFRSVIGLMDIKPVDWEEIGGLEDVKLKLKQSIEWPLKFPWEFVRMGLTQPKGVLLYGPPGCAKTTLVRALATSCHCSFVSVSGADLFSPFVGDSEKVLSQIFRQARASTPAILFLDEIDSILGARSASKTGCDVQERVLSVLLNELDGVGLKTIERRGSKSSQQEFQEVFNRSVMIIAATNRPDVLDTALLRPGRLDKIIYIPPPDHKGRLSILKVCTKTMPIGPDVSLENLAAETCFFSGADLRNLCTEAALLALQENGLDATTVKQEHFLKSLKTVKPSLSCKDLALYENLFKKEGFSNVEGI
inactive: lapatinib -0.017 | pictilisib 0.011 | crizotinib -0.107 | [1] 0.016 | duvelisib 0.001 | gandotinib -0.076 | tozasertib 0.013 | doramapimod -0.035 | bafetinib -0.001 | [2] 0.049 | nilotinib -0.012 | [3] -0.003 | dasatinib -0.115 | [4] 0.016 | [5] 0.093 | quisinostat -0.059 | tipifarnib 0.028 | [6] 0.047 | [7] 0.039 | [8] -0.092

STIM1 (UniProt Q13586)
inactive: lapatinib -0.056 | pictilisib -0.028 | crizotinib -0.053 | [1] 0.145 | duvelisib -0.007 | gandotinib -0.095 | tozasertib 0.032 | doramapimod 0.044 | bafetinib -0.056 | [2] -0.037 | nilotinib -0.031 | [3] -0.019 | dasatinib -0.03 | [4] 0.001 | [5] -0.027 | quisinostat 0.023 | tipifarnib -0.012 | [6] 0.009 | [7] 0 | [8] -0.031

SIX5 (UniProt Q8N196)
inactive: lapatinib -0.105 | pictilisib 0.015 | crizotinib -0.075 | [1] 0.22 | duvelisib 0.039 | doramapimod 0.143 | bafetinib -0.009 | [2] -0.306 | nilotinib 0.06 | [3] -0.05 | dasatinib 0.02 | [4] 0.074 | [5] -0.064 | quisinostat -0.141 | tipifarnib 0.02 | [6] 0.08 | [7] 0.092 | [8] -0.025
active: gandotinib -0.48

SYPL1 (UniProt Q16563)
UniProt Q16563, sequence (Q16563 whole entry, looked up): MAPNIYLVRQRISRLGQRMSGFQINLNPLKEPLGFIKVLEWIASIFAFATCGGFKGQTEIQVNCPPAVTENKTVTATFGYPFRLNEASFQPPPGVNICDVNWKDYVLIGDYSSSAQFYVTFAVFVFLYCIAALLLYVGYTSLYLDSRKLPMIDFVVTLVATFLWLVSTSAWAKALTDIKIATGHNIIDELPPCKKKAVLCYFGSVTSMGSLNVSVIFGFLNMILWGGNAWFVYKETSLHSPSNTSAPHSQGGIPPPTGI
inactive: lapatinib 0.015 | pictilisib -0.025 | crizotinib -0.001 | duvelisib 0.004 | gandotinib 0.16 | tozasertib -0.028 | doramapimod -0.009 | bafetinib -0.034 | [2] 0.163 | nilotinib -0.005 | [3] -0.006 | dasatinib 0.013 | [4] 0.025 | [5] -0.014 | quisinostat -0.075 | tipifarnib 0.034 | [6] -0.002 | [7] -0.013 | [8] -0.044
active: [1] -0.376
